HT1080 IDH1KD tx: qHTS for induction of synthetic lethality in tumor cells producing 2HG: qHTS for the HT-1080-IDH1KD cell line; HT-1080 IDH1 knockdown viability, ATP luminescence, 48 h; Potency, µM (titrated, usually from 46.1 µM), inactives show at the highest dose activity, negative = toxicity, most hits filed as cytotoxic; hit rate 2% among 360,000; AID 686971, 2013;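 further: potency means the concentration at half of the fitted maximal effect; 0% = DMSO wells and -100% = cell-free medium wells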
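After a 2 h attachment period, IDH1KD HT-1080 cells took pin-transferred compound for 48 h at 37 °C; ATP-based luminescence after 10 min room-temperature reagent incubation reported viability.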
DT40 TDP1 no CPT: qHTS for Inhibitors of human tyrosyl-DNA phosphodiesterase 1 (TDP1): qHTS in cells in absence of CPT; DT40 Tdp1-/- hTDP1 cells, no CPT, ATP luminescence, 48 h; Potency, µM (doses to about 46.2 µM), for the others: top-dose activity change, negative = growth inhibition, actives largely listed as inhibitors; hit rate 15% among 420,000; further: potency means the concentration at half of the fitted maximal effect; nearly all actives have a fitted effect of over 55% in size
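Cells were dispensed at 400 per well, compounds added by pin tool, plates incubated ≥48 hr at 37 °C, then CellTiter-Glo added for 30 min at room temperature before luminescence reading. Line: DT40 Tdp1-/- complemented with hTDP1; camptothecin omitted.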
uPA generation: qHTS for Inhibitors of Cell Surface uPA Generation. hit rate 0.31% among 330,000. AID 540303, 2011. cell surface uPA generation assay, qHTS. Potency, µM (series often up to 38.3 µM), without a hit: at the highest dose activity change, negative = inhibition, hits mostly inhibitors; active means well fitted inhibition curve with a large enough effect; inconclusive means small, poorly fitted or top-dose-only effect; inactive means no such curve, though single readings can be large or run the other way; tested in mouse RAW 264.7 cells; further: potency means the concentration at half of the fitted maximal effect; nearly all actives have a fitted effect of over 55% in size
HT1080-NT tox: qHTS for induction of synthetic lethality in tumor cells producing 2HG: qHTS for the HT-1080-NT fibrosarcoma cell line; HT-1080-NT fibrosarcoma viability, CellTiter-Glo ATP luminescence, 48 h; Potency, µM (series often up to 46.1 µM), without a hit: at the top dose activity, negative = less viability, actives largely listed as cytotoxic; hit rate 1.6% among 360,000; AID 686970, 2013;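 further: NT is the 2HG producing partner of a matched IDH1 knockdown line; potency means the concentration at half of the fitted maximal effect; 0% = DMSO-treated cells and -100% = media-only wells without cells; nearly all actives have a fitted effect of over 55% in size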
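HT-1080-NT; 750 cells/well; 5% FBS RPMI; 48 h compound, 37 degrees C; CellTiter-Glo luminescence; curve fitting and curve-class assignment.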
IL-1B inflam inh: qHTS for Inhibitors of Inflammasome Signaling: IL-1-beta AlphaLISA Primary Screen; THP-1 LPS/ATP IL-1B secretion, AlphaLISA, 16 h; stronger effect = lower value; activity change, % at 57.5 µM; hit rate 4.7% among 360,000; AID 743279, 2014; in the data active means activity change below about -50%; inconclusive means mostly about -30% to -49%
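THP-1 cells pretreated 1 hr with compounds (up to 57.5 uM final), then stimulated with LPS (250 ng/mL final) plus ATP (1.25 mM final); secreted IL-1B measured by AlphaLISA after 16 hr, decreased signal indicating inhibition.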
DT40 TDP1 CPT: qHTS for Inhibitors of human tyrosyl-DNA phosphodiesterase 1 (TDP1): qHTS in cells in presence of CPT; hit rate 12% among 420,000; Potency, µM (series often up to 46.2 µM), for the others: at the highest dose activity change, negative = growth inhibition, hits mostly inhibitors; chicken DT40 Tdp1-/-;hTDP1 cells + 20 nM CPT, ATP luminescence, 48 h; further: potency means the concentration at half of the fitted maximal effect; nearly all actives have a fitted effect of over 55% in size
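Chicken DT40 Tdp1-/- cells stably complemented with human TDP1 were seeded at 400 cells/well in medium containing 20 nM camptothecin, exposed to pin-transferred compounds, and grown at 37 °C for at least 48 hr. Viability was read as ATP luminescence.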
Active calls of the source: *; ? = inconclusive; nt = no result given; [ ] = dose if it differs, or a comment. The list is not random: actives were taken first. Their share in the collection is about 19%. Unless noted, the call rests on the fitted dose curve; in most records, active means well fitted curve in the direction sought with a large enough effect; inconclusive means small, poorly fitted or top-dose-only effect, or another doubt; inactive means no such curve, though single readings can be large; an effect the other way counts as inactive or inconclusive. Unless noted, on the % scale 0 is the no-effect control and ±100 the full control effect.

SMILES	HT1080 IDH1KD tx	DT40 TDP1 no CPT	uPA generation	HT1080-NT tox	IL-1B inflam inh	DT40 TDP1 CPT
Cc1ccc(S(=O)(=O)C2CCN(c3nc(-c4cccs4)nc4ccccc34)CC2)cc1	19%	?	nt	-1%	nt	11µM*
Cc1ccc(C(=O)NCC(=O)OCC(=O)c2ccc(Br)s2)cc1	-11%	-12%	1%	-10%	13	-1%
Cc1nn(-c2ccccc2)c(NC(=O)c2cccs2)c(-c2ccccc2Cl)c1=O	2%	-2%	-5%	0%	-16	3%
COCCn1c(-c2ccc(OC)cc2)cnc1SCC(=O)Nc1cccc2ccccc12	?	?	nt	-17%	-8	?
CCN1C(=O)[C@@H]2[C@@H](c3ccc(-c4ccc(C(C)=O)cc4)c(OC)c3)N3CCC[C@@]3(C(=O)OC)[C@@H]2C1=O	0%	?	0%	0%	-14	?
COc1ccc(Cc2nnc(SCC(=O)N3CCCCC3)o2)cc1	-21%	23µM*	-19%	-4%	-21	5%
CC(=O)c1ccc(NC(=O)CN2C(=O)/C(=C/C(C)=C/c3ccccc3)SC2=S)cc1	1%	?	6%	3%	5	-16%
CCc1ccc(-n2c(SCc3nc(-c4cc(OC)ccc4OC)no3)nnc2-c2ccccc2)cc1	nt	21µM*	nt	nt	nt	18µM*
CCCCNC(=O)c1c(C)oc2ncn(CC(C)C)c(=O)c12	nt	?	nt	nt	nt	-26%
O=C(NN=Cc1ccccc1)C(Oc1ccccc1)c1ccccc1 (configuration not stated)	-4%	?	-4%	-5%	0	?
COc1cc(Cl)c(C)cc1NC(=O)CSCc1nc(-c2ccc(OC)c(OC)c2)no1	nt	16µM*	nt	nt	nt	21µM*
Cn1nc(C(=O)N2CCN(c3ccccc3)CC2)c2c1-c1ccccc1SC2	nt	9%	nt	nt	nt	-5%
O=C1OC[C@H](Cc2ccc3c(c2)OCO3)/C1=C\c1ccc2c(c1)OCO2	-12%	8.2µM*	?	?	?	5.8µM*
O=C(Cc1ccc(Br)cc1)N1CCN(C(=O)c2ccco2)CC1	7%	1%	-2%	23%	-1	-16%
COc1cc2nc(Nc3cccc(F)c3)nc(N)c2cc1OC	?	5.8µM*	3%	?	nt	12µM*
CCN(CC)c1cc(C)c2cc(NC(=O)/C=C/c3cc(OC)c(OC)c(OC)c3)ccc2n1	nt	7.3µM*	nt	nt	nt	6.5µM*
O=C(Nc1cccc(Cl)c1N1CCCCC1)c1ccc2c(c1)OCCO2	?	21µM*	17%	?	-4	?
CCS(=O)(=O)N1CCc2cc(C(=O)N3CCN(c4ccccc4)CC3)ccc21	nt	15µM*	nt	nt	nt	16µM*
CCN(CC(=O)Nc1ccc(OC)cc1)C(=O)CSCC(=O)Nc1cc(C)on1	-13%	-5%	-3%	-3%	-8	-3%
CC(C)(C)OC(=O)C[C@H]1C/C=C\C[C@@H](CC(=O)N(CCO)Cc2ccccc2)C(=O)N2CCC[C@H]2COC1=O	-2%	?	15%	-4%	-19	18µM*

Bioassay records deposited in PubChem BioAssay by National Center for Advancing Translational Sciences (NCATS).
